Sampled rows, rich in hits. Any-hit rate of the full collection: about 2.4%.
TMEM16A act – activates or potentiates the mouse TMEM16A chloride channel; actives 0.3% (n = 340,000); B-score at 10 µM; Q8BHY3; AID 623877; HEK293 TMEM16A/YFP-H148Q/I152L, iodide quench fluorescence; hits give low values;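 active = fluorescence-ratio B-score plate-corrected deviation score at least 3 library SD below zero, with starting fluorescence score within 5 deviations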;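 also: channel opened by trigger with iodide after compound preincubation; score built on the fluorescence ratio of max minus min over baseline; more negative score means more quench and so TMEM16A activation or potentiation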
NOD2 RIPK2 PPI – inhibitors of human NOD2-RIPK2 interaction | inhibition, % at 4.98 µM | CHO BLA complementation NOD2-RIPK2, CCF4 ratio | AID 624267 | actives 0.38% (n = 360,000); in the data active = inhibition above about 21%
Target sequence (O43353 whole entry, looked up): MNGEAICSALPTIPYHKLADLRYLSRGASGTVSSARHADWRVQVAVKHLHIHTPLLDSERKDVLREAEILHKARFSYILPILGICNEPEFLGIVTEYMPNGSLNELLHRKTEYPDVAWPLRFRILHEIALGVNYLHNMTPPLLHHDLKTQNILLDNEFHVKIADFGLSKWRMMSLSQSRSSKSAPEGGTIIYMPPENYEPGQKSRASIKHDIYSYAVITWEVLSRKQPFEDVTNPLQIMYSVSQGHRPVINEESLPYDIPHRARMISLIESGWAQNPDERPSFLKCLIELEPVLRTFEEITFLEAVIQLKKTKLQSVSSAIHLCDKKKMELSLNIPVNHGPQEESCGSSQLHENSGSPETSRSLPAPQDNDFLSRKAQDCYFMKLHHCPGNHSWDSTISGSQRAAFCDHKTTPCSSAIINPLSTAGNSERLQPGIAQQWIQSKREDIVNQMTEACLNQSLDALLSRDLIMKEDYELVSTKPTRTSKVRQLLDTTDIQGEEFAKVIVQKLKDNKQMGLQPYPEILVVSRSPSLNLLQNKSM
HTR2A ag – mouse HTR2A agonism via beta-arrestin recruitment; actives 0.66% (n = 360,000); activation, % at 7.6 µM; P35363; CHO-K1 mHTR2A beta-arrestin complementation, luminescence; percent of 30 µM serotonin response;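 active = activation above a run cutoff, the mean activation of all tested compounds plus 3 SD, cut at about 14% in these data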
TLR4-MyD88 BLA – blocks binding of human TLR4 to MyD88; O00206+Q99836; HeLa CL3-4 TLR4/MyD88 BLA complementation, FRET ratio; inhibition, % at 8.4 µM; actives 0.18% (n = 200,000); AID 861; in the data active = inhibition above about 25%
ANO1 block – mouse TMEM16A channel inhibition, primary screen; Q8BHY3; HEK293 TMEM16A/YFP iodide influx fluorescence, ionomycin; normalized B-score (activity score, 25-100; higher = stronger inhibition) at 10 µM; actives 1.2% (n = 310,000); AID 588511;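 active = ratio plate-corrected score three or more library SD toward inhibition, starting fluorescence score within five deviations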;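 also: score derived from kinetic fluorescence span divided by baseline fluorescence per well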
TLR9-MyD88 block – TLR9-MyD88 interaction inhibition; Q9NR96+Q99836; CHO BLA complementation TLR9-MyD88, CCF4 FRET ratio; inhibition, % at 4.98 µM; actives 0.21% (n = 340,000); AID 504734;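 active = inhibition above the mean over all tested compounds plus 3 SD, cut at about 21% in these data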
NOD2 RIPK2 conf – confirmation of human NOD2-RIPK2 interaction inhibitors | shares compounds with NOD2 RIPK2 PPI | inhibition, % at 4.98 µM | actives 70% (n = 1,200) | CHO cells, NOD2-RIPK2 BLA complementation, CCF4 FRET;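 active = mean inhibition across replicates above a set limit taken from the earlier primary screen, cut at about 21% in these data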
NOD2 BLA counter – counter-screen for NOD2-RIPK2 interaction inhibitors: BLA reporter; shares compounds with NOD2 RIPK2 PPI; CHO BLA reporter, CCF4 FRET ratio, counterscreen; inhibition, % at 4.98 µM; actives 57% (n = 1,200); AID 624371;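 active = mean inhibition above the low-control mean inhibition plus three low-control SD, cut at about 11% in these data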
Numbers stand for hits; – = inactive; · = no result given.

SMILES	TMEM16A act	NOD2 RIPK2 PPI	HTR2A ag	TLR4-MyD88 BLA	ANO1 block	TLR9-MyD88 block	NOD2 RIPK2 conf	NOD2 BLA counter
CC1CC(C)(O)CC(C(O)CC2CC(=O)NC(=O)C2)C1=O (centres undefined)	–	21.1	–	·	·	–	25.0	–
CCOC(=O)[C@]12Cc3cc(N(C)C)ccc3[C@H]1N(Cc1ccccc1)C(=O)c1ccccc12	–	23.0	–	·	·	–	–	–
COC(=O)C1=C(c2ccc(F)cc2F)C[C@@H]2CC[C@H]1N2C(=O)NCc1ccco1	–	–	–	·	·	–	·	·
CCOC(=O)[C@]12Cc3ccccc3[C@H]1N(C(C)C)C(=O)c1ccccc12	·	–	–	·	·	·	·	·
Cc1ccc(CNCCc2ccc(F)cc2)s1	–	–	–	·	–	–	·	·
CCOC(=O)[C@]12Cc3ccc(C)cc3[C@H]1N(C1CCCCC1)C(=O)c1ccccc12	·	52.4	–	·	·	·	54.0	–
CC1(O)CCC2C3CCC4=CC(=O)CCC4=C3C=CC21C (centres undefined)	–	–	–	·	·	–	·	·
CCOC(=O)[C@]12Cc3cc(OC)ccc3[C@H]1N(C)C(=O)c1cc(OC)ccc12	·	–	–	·	·	·	·	·
CCOC(=O)[C@]12Cc3cc(Cl)ccc3[C@H]1N(Cc1ccccc1)C(=O)c1ccccc12	–	–	–	·	·	–	·	·
CSc1ccc(CNC(C)C(O)c2ccccc2)cc1 (centres undefined)	–	–	–	–	–	–	·	·
CC1CCOC(=O)C=CC=CC(=O)OC2CC3OC4C5OC5(C)C(O)CC4(COC(=O)C1O)C2(C)C31CO1 (centres undefined)	–	27.9	–	·	·	–	21.0	–
COc1ccc(OC)c(-n2c(O)c(/C=C3\C=Nc4ccccc43)c(=O)[nH]c2=O)c1	–	–	–	·	–	–	·	·
CN(C)CC(C(=O)Cc1ccccc1)c1ccccc1 (centres undefined)	–	56.8	–	·	·	–	–	–
COC(=O)C1=C(c2ccc(F)cc2F)C[C@@H]2CC[C@H]1N2C(=O)NCc1ccc(C(F)(F)F)cc1	–	–	–	·	·	–	·	·
Cc1c(C)c2cc(Cl)c(OCC(=O)N3C[C@H]4C[C@@H](C3)c3cccc(=O)n3C4)cc2oc1=O	–	–	–	·	–	–	·	·
O=C1NC(=S)NC(=O)C1Cc1ccccc1O	–	–	–	·	·	–	·	·
O=C(c1cc2c(s1)CCCCCC2)N1CCC2(CC1)OCCO2	–	–	–	–	–	–	·	·
CN1CCN(/N=C/c2c(O)n(C)c(=O)n(C)c2=O)CC1	–	–	–	–	–	–	·	·
Cc1ccc(CN(Cc2ccccc2)C(=S)NCC(=O)N2CCC3(CC2)OCCO3)o1	–	–	–	–	–	–	·	·
CCCCCCN=C(C)c1c(O)n(Cc2ccccc2)c(=O)[nH]c1=O	–	–	–	–	–	–	·	·
CC1CCN(C(CC(=O)c2ccccc2)C(=O)c2ccccc2)CC1 (centres undefined)	–	27.6	–	·	·	–	–	–
CCOC(=O)[C@]12Cc3cc(Cl)ccc3[C@H]1N(C1CCCCC1)C(=O)c1cc(OC)ccc12	·	69.9	–	·	·	·	66.2	–
C[C@@H]([C@@H](O)c1ccccc1)N(C)C(=O)Cc1ccccc1	–	–	–	·	–	–	·	·
CCOC(=O)[C@]12Cc3ccc(C)cc3[C@H]1N(C1CCCCC1)C(=O)c1cc(OC)ccc12	·	57.9	–	·	·	·	63.1	–
CCOC(=O)[C@]12Cc3cc(C)ccc3[C@H]1N(C1CCCCC1)C(=O)c1ccccc12	·	56.4	–	·	·	·	66.3	–
CCOC(=O)[C@]12Cc3c(cc(OC)c(OC)c3OC)[C@H]1N(C1CCCCC1)C(=O)c1ccccc12	·	28.3	–	·	·	·	71.0	–
